Experimental data reported in the supplement of paper PMC6555819.

tested on: VDR:RXRa (NR concentration 270 nM, RXRa partner concentration 90 nM); experiment: PBM binding z-score (relative to random genomic background probes); higher = stronger binding; sequences stand for … in GC…GCGATTGACAGCGTAGAATGAAGG
How it was run: (§1)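 The probes on custom Agilent 4×180K protein-binding microarrays were double-stranded, with 34-nt variable regions bearing direct-repeat seeds, single-nucleotide variants, half-site ablations and random human genomic background sequences. Incubation lasted 1 h with ligand-free nuclear receptor dimers in PBS pH 7.4, 2% milk, 0.02% Triton X-100, 1 mM DTT, 0.2 mg/mL BSA and 0.4 mg/ml salmon testes DNA. Antibodies against each partner (one per run) detected bound dimers, and fluorescence scans were regression-normalized. Binding z-scores take the random background probes as reference.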

Sequence | PBM binding z-score
CCTTACGGGTCACGAAGTTATAGCACGACGAGCG | 3.91
TCTTGTAGATCAAGTAGGTTAAGAAAGCCTGAGT | 0.698
CGTCCAAGGTCAAAGGTCCGTGAAGAGATGACGG | 4.62
CCTTACGGGTCACTGACAGGTTAAAGCATTTGGA | 3.75
ACTAGCAGGCCAAGGGTCACTCGAGATTAGTCCG | 2.56
ATATGGAGGTTACATCCGGGTCATTCAGGCTATG | 5.05
GATACAGGGTCAAGTCCAGAGTACGCGTATTGAT | 4.66
ATATGTAGGTTATCGGGTCATTCAGTTTGCGCAT | 5
ACTATTAGTTGACTTAGGGGAACCGATACGACGC | 0.378
TCTTGTAGATCAGCTGGTTAAGAAAGCTGGCCAA | -0.152
CCTATTAGTTGACCATGAGGGCAACCGAAGCTCG | 1.02
AGAATGAGGTTACCAATGATCAGGGAAACGCTTG | 1.18
CTCGAAAGGTCGGCTGAGGTGAGTATACGGATAA | 2.95
CGTCCAAGGTCAGAGAGGTCAGTGCATGCCGAGT | 7.42
TCTAGTTGGTCACTGAGGTCACACACGACGGGTA | 6.51
ATCTCTAGGTAACCAAGTTCACTGAATGCCGAAC | 5.34
ACTAGCAGGCCAAGTTTGGGTCTCTCAAACAAAG | -0.766
GTACCAAGGTGAATAGGTCGCTGATGAGTAGGCG | 0.351

Sequence | PBM binding z-score
TCTGCTAGGGCAACGATGGTCAGCTAATCTGCTA | -0.552
CGTCCAAGGTGATAGGAGGTCAGTGAAGACAGAT | 3.08
GCTAGTTGGTCAGGAAAAGGTCACACACCGGTCG | 3.66
ATAATGAGGTTATTAAGATCAGGGAATTGCGGTC | 2.88
AGAACGGGGGCACGCTGAGTTGATAGCAGAGTAG | 4.23
TAGCCTAGGTCAGATCGGGCCAGCATACGCTATA | 0.584
CCGACTGGGGCGAAGGTTACCATACTCAGTACGA | 0.0154
AGTCAAAGTTCATCTAGGTAACGTCAGATATGCT | 5.17
CGTCCAAGGTCAGCAGTTCAGTGAAAGCGACGTG | 3.56
AGAGCGAGGGCAATGAGTTGATAGCACGGGTGGC | 4.97
TCTTGTAGATCAGCAGCTTAAGAAAGCTGGCCAA | -0.232
AATACAGGGGCACTAGGCCAGAGTAGGTACGAAT | 0.171
CCTAACGGGTCACTGACAGGTTATAGCATTTGGA | 3.21
ATATGTAGGTTAGCTGGGGTGATTCAGACTAGGC | 1.01
TCTTTTAGTTGAAGGGCAACCGACGAGTCCGTTT | 0.995
TCATATAGGTAAATGCTAGGTGCAAGTCCGATCT | 0.809
ACTCGGAGGACAAAGGTCAGAGCGACGCCAGTGA | 3.47
CGGCCAAGGTCAATGCTAGGTCAGTGAAAGCATT | 4.95

tested on: VDR homodimer (NR concentration 270 nM); experiment: as above
How it was run: as §1

Sequence | PBM binding z-score
CCTTACGGGTCACGAAGTTATAGCACGACGAGCG | 0.721
TCTTGTAGATCAAGTAGGTTAAGAAAGCCTGAGT | 0.191
CGTCCAAGGTCAAAGGTCCGTGAAGAGATGACGG | 2.87
CCTTACGGGTCACTGACAGGTTAAAGCATTTGGA | 0.937
ACTAGCAGGCCAAGGGTCACTCGAGATTAGTCCG | 1.06
ATATGGAGGTTACATCCGGGTCATTCAGGCTATG | 3.3
GATACAGGGTCAAGTCCAGAGTACGCGTATTGAT | 3.51
ATATGTAGGTTATCGGGTCATTCAGTTTGCGCAT | 4.34
ACTATTAGTTGACTTAGGGGAACCGATACGACGC | 0.357
TCTTGTAGATCAGCTGGTTAAGAAAGCTGGCCAA | -0.694
CTCGAAAGGTCGGTTGAGGTGAGTATGCGGATAA | 0.532
CCTATTAGTTGACCATGAGGGCAACCGAAGCTCG | 1.43
AGAATGAGGTTACCAATGATCAGGGAAACGCTTG | 0.0566
CTCGAAAGGTCGGCTGAGGTGAGTATACGGATAA | 0.549
CGTCCAAGGTCAGAGAGGTCAGTGCATGCCGAGT | 6.02
TCTAGTTGGTCACTGAGGTCACACACGACGGGTA | 4.16
ATCTCTAGGTAACCAAGTTCACTGAATGCCGAAC | 3.34
TAGCCTATGTCATTCAGGGGCCAGTATAGAAAGC | -0.479
ACTAGCAGGCCAAGTTTGGGTCTCTCAAACAAAG | -0.181
GTACCAAGGTGAATAGGTCGCTGATGAGTAGGCG | -0.0986

Sequence | PBM binding z-score
TCTGCTAGGGCAACGATGGTCAGCTAATCTGCTA | -0.735
CGTCCAAGGTGATAGGAGGTCAGTGAAGACAGAT | 0.846
GCTAGTTGGTCAGGAAAAGGTCACACACCGGTCG | 1.68
ATAATGAGGTTATTAAGATCAGGGAATTGCGGTC | 1.8
AGAACGGGGGCACGCTGAGTTGATAGCAGAGTAG | 3.45
GCTAGCAGGCCATTTGCGTCACTCAATGACGGGC | -0.529
TAGCCTAGGTCAGATCGGGCCAGCATACGCTATA | -0.746
CCGACTGGGGCGAAGGTTACCATACTCAGTACGA | -0.459
AGTCAAAGTTCATCTAGGTAACGTCAGATATGCT | 5.66
CGTCCAAGGTCAGCAGTTCAGTGAAAGCGACGTG | 2.41
AGAGCGAGGGCAATGAGTTGATAGCACGGGTGGC | 2.82
TCTTGTAGATCAGCAGCTTAAGAAAGCTGGCCAA | -0.685
AATACAGGGGCACTAGGCCAGAGTAGGTACGAAT | 0.185
CCTAACGGGTCACTGACAGGTTATAGCATTTGGA | 0.931
ATATGTAGGTTAGCTGGGGTGATTCAGACTAGGC | 0.601
TCTTTTAGTTGAAGGGCAACCGACGAGTCCGTTT | 1.29
TCATATAGGTAAATGCTAGGTGCAAGTCCGATCT | 0.597
ACTCGGAGGACAAAGGTCAGAGCGACGCCAGTGA | 1.18
CGGCCAAGGTCAATGCTAGGTCAGTGAAAGCATT | 2.22
